Experimental data taken from PubChem BioAssay (NCATS).
Records with an inconclusive call do not appear. A number with no mark means an inactive call. Calls come from the whole dose curve; as a rule, active = well fitted curve in the direction sought with a large enough effect; inconclusive = small, poorly fitted or top-dose-only effect, or another doubt; inactive = no such curve, though single readings can be large or run the other way.

test: KB-8-5-11 P-gp reporter qHTS against the NCATS DSHEA and TCM libraries (AID 1919977); conditions: KB-8-5-11 cells; series mostly up to 26.1 µM; activity change, negative = inhibition: at the top concentration; note: 0% is about no effect
Excerpt: Assay Development and Screening Technology Laboratory (ADST)
National Center for Advancing Translational Sciences (NCATS), Rockville, MD
National Institute of Health (NIH), Bethesda, Maryland
Dietary Supplements and Natural Products have minor oversight of their safety and efficacy. We assembled a collection of Dietary Supplements and Natural Products (DSNP) as well as Traditional Chinese Medicinal (TCM) Plant extracts, which were screened against an in vitro panel of assays, including a liver cytochrome p450 enzyme panel, CAR/PXR signaling pathways, and P-gp transporter assays, to assess their activity. This pipeline facilitated the interrogation of Natural Product-Drug Interaction (NaPDI) through prominent metabolizing pathways. In addition, we compared the activity profiles of the DSNP/TCM substances with those of an approved drug collection. Many of the approved drugs have well-annotated mechanisms of action (MOA) while the MOAs for most of the DSNP and TCM samples remain unknown. Based on the premise that compounds with similar activity profiles tend to share similar targets or MOA, we clustered the library activity profiles to identify overlap with the NCATS Pharmaceutical Collection to predict the MOAs of the DSNP/TCM substances. Overall, we highlight four significant bioactivity profiles (measured by p-values) as examples of this prediction. To assess broad cytotoxicity, we employed screening against a HepG2 cell line. In addition, transporter-mediated drug interactions are utilized in the characterization of DDIs using a P-glycoprotein (P-gp) assays. To profile potential P-gp activity, a differential cell viability was measured against two cell lines: a parental KB-3-1 human cervical adenocarcinoma cell line and the drug-resistant subline KB-8-5-11 that overexpresses P-gp.
To this end, we profiled both collections for potential CAR and/or PXR activity, employing a previously published 1536-well qHTS assay.
[1] Lee TD, et al. A High-Throughput Screen of a Library of Therapeutics Identifies Cytotoxic Substrates of P-glycoprotein. Mol Pharmacol. Nov 2019;96(5):629-640. doi:10.1124/mol.119.115964
PROTOCOL TABLE (as described by Inglese J, Shamu CE and Guy RK. 2007)
SEQUENCE No. (e.g., 1, 2, 3, etc.); PARAMETER (e.g., Cells, Incubation, Reagent, etc.); VALUE; DESCRIPTION.
1; Cells; 5 uL; KB-8-5-11 cells, white solid-bottom tissue treated Greiner plate.
2; Incubation; 4 hrs; 37C, 95% humidity, 5% CO2.
3; Compounds and control; 23 nL; Kalypsis pin tool (Wako USA) equipped with a 1536-well pin head to transfer to the assay plates.
4; Incubation; 72 hrs; 37C, 95% humidity, 5% CO2.
5; Reagent; 2.5 uL; CellTiter-Glo.
6; Centrifuge; 1000 RPM; 15 seconds.
7; Incubation; 30 min; room temperature.
8; Read; Luminescence; ViewLux plate reader.
NOTES (numbers refer to Sequence numbers above)
1. P-gp-overexpressing subline KB-8-5-11 were maintained in DMEM (Thermofisher catalog #11965) with 10% FBS and 1% penicillin/streptomycin at 37C in 5% CO2. For KB-8-5-11 cells, colchicine was added to the medium at a concentration of 100 ng/ml (after initial cell attachment). For the screen, assay medium was identical to culture medium except for KB-8-5-11, where colchicine was excluded from the medium. Briefly, 5 uL of cells at 1 x 10^5 cells/mL (500 cells/well) were dispensed into a 1536-well white solid-bottom tissue treated plate (Greiner Bio-One) using a Multidrop Combi dispenser.
2. Plates were incubated at 37C, 95% humidity, 5% CO2 for ~4 hours to allow for cell attachment.
3. Compounds and intraplate control (Bortezomib; final concentration range 228 pM - 7.5 uM) were transferred (16 nL) via pintool (Wako Automation), for a final concentration of 15.6 nM - 30.0 uM (most substances).
4. Plates were incubated for ~72 hours at 37C, 95% humidity, 5% CO2.
5. Plates were then dispensed with 2.5 uL of CellTiter-Glo.
6. The assay plates were centrifuged for 15 seconds at 1,000 RPM's.
7. The plates were incubated for 30-minute at room temperature.
8. […]

Row | SMILES | activity change, negative = inhibition
1 | COc1ccc(C(C)=O)c(O)c1 | -4.65%
2 | CC(C)c1ccc(C=O)cc1 | -4.27% [at 44.5 µM]
3 | CCCCCCCCCCCCCC(=O)OCC(O)CO (stereo unspecified) | -12.8% [at 44.5 µM]
4 | COc1ccc(-c2coc3cc(O)ccc3c2=O)cc1 | -8.89%
5 | CCCCCCCCCCCC(=O)OCC(O)CO (stereo unspecified) | -5.44%
6 | C=CC(=C)CCC=C(C)C | -5.04%
7 | COc1cc(O)c2c(c1)C(=O)c1cc(C)cc(O)c1C2=O | -13.3%
8 | C[N+](C)(C)CCO | -2.62%
9 | O=c1cc(-c2ccc(O)c(O)c2)oc2cc(O)cc(O)c12 | -19.7%
10 | O=c1c(-c2ccc(O)cc2)coc2cc(O[C@@H]3O[C@H](CO)[C@H](O)[C@H](O)[C@H]3O)ccc12 | 6.43%
11 | O=C(/C=C/c1ccc(O)c(O)c1)OC(Cc1ccc(O)c(O)c1)C(=O)O (stereo unspecified) | -3.13%
12 | CC(=O)O[C@@H]1C[C@@H](C)[C@](O)(CCC2=CC(=O)OC2)[C@@]2(C)CCCC(C)(C)C12 (stereo partly specified) | -9.32%
13 | CC(C)=CCC(O)/C(C)=C/CO[C@@H]1O[C@H](CO)[C@@H](O)[C@H](O)[C@H]1O (stereo partly specified) | 14.7%
14 | CC1=CCC(O)(C(C)C)CC1 (stereo unspecified) | -4.67% [at 44.5 µM]
15 | C=C(C)[C@H]1CC=C(CO)CC1 | -8.28%
16 | C=C(C)[C@@H]1CC=C(C=O)CC1 | -5.92% [at 44.5 µM]
17 | O=c1cc(-c2ccc(O)cc2)oc2cc(O)cc(O)c12 | -8.58%
18 | O=C(O)/C=C/c1ccc(O)c(O)c1 | 14.2%

Row | SMILES | activity change, negative = inhibition
19 | Cc1cc2nc3c(=O)[nH]c(=O)nc-3n(CC(O)C(O)C(O)CO)c2cc1C (stereo unspecified) | -7.39%
20 | O=C(/C=C/c1ccc(O)c(O)c1)O[C@@H]1C[C@](O)(C(=O)O)C[C@@H](O)[C@H]1O | 6.66%
21 | CCCCCCCCCC=O | -9.33% [at 44.5 µM]
22 | O=C(O)c1ccccc1 | -9.32%
23 | O=C(O)/C=C/c1ccccc1 | -1.16% [at 44.5 µM]
24 | CC1=CCC(=C(C)C)CC1 | -6.75% [at 44.5 µM]
25 | C=C1C[C@@]23CC[C@H]4[C@@](C)(CCC[C@@]4(C)C(=O)OC4OC(CO)C(O)C(O)C4O)[C@@H]2CC[C@]1(OC1OC(CO)C(O)C(O)C1OC1OC(CO)C(O)C(O)C1O)C3 (stereo partly specified) | 12.9%
26 | CC(C)(CO)[C@@H](O)C(=O)NCCC(=O)O | 15.9%
27 | CC(=O)C1=C(O)C=C2Oc3c(C(C)=O)c(O)c(C)c(O)c3[C@]2(C)C1=O | 10.8%
28 | Cc1ncc(C[n+]2csc(CCO)c2C)c(N)n1 | 13.3%
29 | C=C/C(C)=C/C/C=C(\C)CCC=C(C)C | -14.8% [at 44.5 µM]
30 | CCCCCCCCCC(=O)O | -12.2%
31 | O=C1c2c(O)cccc2[C@@H]([C@@H]2O[C@H](CO)[C@@H](O)[C@H](O)[C@H]2O)c2cc(CO)cc(O)c21 | -3.41%
32 | C[C@@]12C[C@@]3(O)O[C@@H](O1)[C@]1(COC(=O)c4ccccc4)[C@@H]3C[C@@]12O[C@@H]1O[C@H](CO)[C@@H](O)[C@H](O)[C@@H]1O | -0.948%
33 | CCCCCC(=O)CC | -1.5% [at 79.1 µM]
34 | CCCCCCCC(=O)O | -6.49%
35 | CC(=O)OC/C=C/c1ccccc1 | -10.9% [at 44.5 µM]
36 | C=C(CO)C(=O)O[C@H]1CC(=C)[C@@H]2C[C@H](O)C(=C)[C@@H]2[C@H]2OC(=O)C(=C)[C@@H]21 | -2.08%
